Dicer inh: inhibitors of Dicer pre-microRNA processing, primary screen, biochemical, cat-ELCCA, chemiluminescence; Endoribonuclease Dicer (Homo sapiens), Q9UPY3; z-score at 25 µM; hit rate 6% among 47,000; cat-ELCCA pre-miR-21 Dicer processing; stronger effect = higher value; in the data active = z-score above about 3, passing the limit was not always enough;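 also: higher signal means more uncleaved substrate so more Dicer inhibition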
A number is an active result; 0 = inactive. This is one part of a sample in which hits are shown more often than they occur.

SMILES	Dicer inh
CN1C(C(=O)Nc2ccccn2)=C(O)c2sccc2S1(=O)=O	0
CCOc1ccc(-n2c(O)cnc2Nc2nc(C)cc(C)n2)cc1	0
CC(=O)c1sc2sc(C#N)c(C)c2c1C	0
CCOC(=O)C(=O)Nc1nnc(COC)s1	0
Cc1cc(C)cc(OCC(=O)c2ccc(O)cc2O)c1	0
Cc1ccc2c(c1)C1C=CCC1C(c1ccccc1Cl)N2 (centres undefined)	4.1
O=[N+]([O-])c1cnc(Sc2ccccc2)c(C(F)(F)F)c1	0
Cc1ccc2nc(NC3=NCN(Cc4ccco4)CN3)nc(C)c2c1	0
CC(C)Oc1c(N2CCOCC2)c(=O)c1=O	5.3
c1ccc(-c2nn3c4cc(N5CCOCC5)ccc4nc3c3ccccc23)cc1	6.1
Cc1ccc2ccc(C(Nc3ccccn3)c3cccs3)c(O)c2n1 (centres undefined)	0
CCOc1ccc(-c2nn3c(COc4ccccc4)nnc3s2)cc1	0
C#CCSc1nnnn1-c1c(C)cccc1C	0
COC(=O)C1=C(C)Nc2nc3ccccc3n2C1c1sccc1C (centres undefined)	0
COc1ccc(C2CC(=O)C3=C(C2)NC(C)=C(C(=O)OCC(C)C)C3c2ccc(F)cc2)cc1 (centres undefined)	0
CCOC(=O)C1=C(C)N(c2cccc(Cl)c2)C(=O)C1CC(=O)Nc1cc(Cl)cc(Cl)c1 (centres undefined)	0
O=C(O)COCC(=O)Nc1ccc2c(c1)OCCCO2	0
CCOCCSc1nc(N)c2c3c(sc2n1)COC(C)(C)C3	0
O=C(c1ccco1)N1CCN(Cc2ccc3c(c2)OCO3)CC1	6.2
COc1ccc(S(=O)(=O)Nc2ccc(N3CCOCC3)cc2)cc1	0
CC(=O)Nc1ccc(S(=O)(=O)Oc2ccccc2N2CCCCC2)cc1	0
COc1cc(/C=N/Nc2nc3ccccc3s2)cc(OC)c1OC	3.5
O=C1Nc2ccccc2/C1=C/c1c(Sc2ccc(Cl)cc2)nc2sccn12	5.71
CCCSc1nnc2c(n1)OC(/C=C/c1ccc([N+](=O)[O-])o1)Nc1ccccc1-2 (centres undefined)	3.48
Cc1ccc(Br)cc1[N+](=O)[O-]	0
SMILES	Dicer inh
NC(=O)COc1ccc(-c2noc(COc3ccc(Br)cc3)n2)cc1	0
S=c1[nH]c(=S)c2cnc(N3CCN(c4ccccc4)CC3)nc2[nH]1	0
Cc1csc(NC(=O)Nc2ccc(OCc3ccccc3)cc2)c1-c1nc2ccccc2s1	0
C=CCn1c(Sc2ncc(C#N)c(N)n2)nnc1-c1cccs1	0
CCOC(=O)c1c(OC)cccc1OC	0
Cc1nonc1NC(=O)Nc1ccncc1	0
Cc1ccc(S(=O)(=O)Nc2cc(S(=O)(=O)c3ccc(C)cc3)c(O)c3cccnc23)cc1	0
COc1ccc(N)cc1-n1c(C)ccc1C	0
COc1cccc(C2=NN3C(C2)c2cc(Br)ccc2OC3c2ccncc2)c1 (centres undefined)	6.71
COc1cc(C2C(C(=O)OCC3CCCO3)=C(C)NC3=C2C(=O)CC(c2cccs2)C3)ccc1O (centres undefined)	0
Cn1c2c(c(=O)[nH]c1=O)C(c1ccc(F)cc1)C1=C(N2)c2ccccc2C1=O (centres undefined)	0
Nc1ccc(CCc2nc3ccc(N)cc3[nH]2)cc1	0
N#Cc1c(-c2cccnc2)c2c([nH]c1=O)-c1ccccc1SC2	0
Cc1ccnc(NC(c2cccc(F)c2)c2ccc3cccnc3c2O)c1 (centres undefined)	11
O=S(=O)(Nc1ccc(O)c(-c2c(O)ccc3ccccc23)c1)c1ccc(Cl)cc1	8.5
COc1ccc(C2Nc3ccc(Br)cc3-c3nnc(SC)nc3O2)c(OC)c1 (centres undefined)	0
O=C(NC(=S)N1CCN(c2ncc(C(F)(F)F)cc2Cl)CC1)c1ccccc1	30
O=C(O)c1cc2cccc([N+](=O)[O-])c2[nH]1	132
Cc1cc2nc3c(c(C(F)(F)F)n2n1)CCc1ccccc1-3	0
COc1cc2c(cc1OC)C(c1ccc(F)cc1)CC(=O)N2 (centres undefined)	0
CCOC(=O)CC(=O)CSc1nc(N)c2c3c(sc2n1)CCCC3	5.52
N#Cc1c(-c2ccc(F)cc2)c2c([nH]c1=O)-c1ccccc1SC2	3.46
CCOc1ccc(C2Oc3ccc(Cl)cc3C3CC(c4ccco4)=NN32)cc1 (centres undefined)	3.82
COc1ccc(NC(=O)c2c(NC(=O)c3ccco3)sc3c2CCCCC3)cc1	0
Cc1cc(C)c(S(=O)(=O)Nc2cccc3cccnc23)c(C)c1	4.5
SMILES	Dicer inh
O=[N+]([O-])c1ccc2c(c1)C(=NO)c1cc([N+](=O)[O-])ccc1-2	0
Cc1nnc(SCC(=O)n2c3c(c4ccccc42)CCCC3)s1	0
Cc1cccc(NC(=S)N/N=C\c2cccc3ccccc23)c1C	0
CC1=C(C(=O)OCCOC(C)C)C(c2cccc(Cl)c2)C2=C(CC(c3cccs3)CC2=O)N1 (centres undefined)	0
O=C(O)COCC(=O)Nc1ccccn1	0
Cc1ccc(C(C2=C(O)CC(C)(C)CC2=O)C2C(=O)CC(C)(C)CC2=O)o1 (centres undefined)	0
Cc1cccc2[nH]c(SCc3ccccc3F)nc12	0
CCCCCc1c(O)nc(SCCN2CCOCC2)n(-c2ccccc2)c1=O	3.3
Cn1c2ccccc2c2cc(Cl)ccc21	0
COc1cc(SCc2ccccc2)c(C(=O)O)cc1OC	0
CC(NCC(O)Cn1c2ccccc2c2ccccc21)C(=O)O (centres undefined)	0
Nc1ccc(S(=O)(=O)c2ccc(N)cc2)cc1	0
COc1ccc(C2C(C(=O)c3cccs3)=C(O)C(=O)N2CCCn2ccnc2)cc1 (centres undefined)	0
CCOC(=O)CCc1c(C)nc2c(-c3ccc(F)cc3)c(C)[nH]n2c1=O	0
CCCCOC(=O)C1=C(C)NC2=C(C(=O)CCC2)C1c1ccccc1 (centres undefined)	0
Oc1ccc(F)cc1-c1ccnc2cc(-c3ccccc3)nn12	0
Cc1ccc(/C(O)=C2\C(=O)C(=O)N(CCCN3CCOCC3)C2c2ccc(F)cc2)cc1 (centres undefined)	0
COc1cc(C2SCc3cc(C)c(C)cc3CS2)ccc1O	0
N#C/C(=N\Nc1ccc(F)cc1)S(=O)(=O)c1cccs1	0
COCCOC(=O)C1=C(C)NC2=C(C(=O)CC(C)(C)C2)C1c1coc2ccccc2c1=O (centres undefined)	0
OCCCc1nc2ccccc2n1CCCOc1ccc(Cl)cc1	0
Cc1ccc(O)c(C2=NN3C(C2)c2cc(Cl)ccc2OC3c2cccnc2)c1 (centres undefined)	0
CN(C)/C=N/c1nnc(Sc2ccc(C(F)(F)F)cc2[N+](=O)[O-])s1	0
CCCc1ccc2c(N)c(C(=O)c3ccccc3)sc2n1	0
CC1CC(=O)N(Cc2ccc(Cl)cc2)C(=O)C1	4.7
CCCCOc1ccccc1C1C(C(=O)OC(C)C)=C(C)NC2=C1C(=O)CC(C)(C)C2 (centres undefined)	0
CCCCn1c2ccc(F)cc2c2nnc(SCCN3CCOCC3)nc21	0
COCCn1c(COc2ccccc2)nc2ccccc21	0
CN(C)c1ccc(C2Nc3ccccc3NC3=C2C(=O)CC(c2cccs2)C3)cc1 (centres undefined)	0
CC1=C(C(=O)OC(C)C)C(c2ccccc2F)C2=C(CC(c3cccs3)CC2=O)N1 (centres undefined)	0

Assay outcomes as filed in PubChem.
